Data on eight compounds can be found in PubChem BioAssay (Tox21).

The target in assay [1] is Thyrotropin receptor (Homo sapiens) (UniProt P16473). The assay can be described thus: qHTS assay to identify small molecule agonists of the thyroid stimulating hormone receptor (TSHR) signaling pathway (AID 1224843; calls by dose curve; also: nearly all actives have a fitted effect of over 45% in size; also: potency is read from the fitted curve at half-maximal effect). In outline:
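Agonist activity read as cAMP rise via d2/cryptate HTRF competition, 1 h room-temperature detection, in HEK293 cells expressing TSHR. Fifteen-point titrations, each run in triplicate, with a 30 min room-temperature incubation beforehand.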
(Quantitative high-throughput screening tests each substance at several concentrations.)

Assay [2] in a line: qHTS assay to identify small molecule agonists of H2AX (AID 1224845; active = well fitted activation curve with a large enough effect in the signal ratio in the repeat runs, not every such curve was filed as active; the % refers to the signal ratio; also: potency is read from the fitted curve at half-maximal effect). The gist of the method: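 Phospho-H2AX Ser139 measured by HTRF (ex 320 nm; em 665 and 620 nm) after 24 hr antibody incubation. Compounds, 15 concentrations, 0.76% DMSO, were applied to CHO-K1 cells for 3hr at 37C before lysis.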
Assay [3] can be described thus: qHTS assay to identify small molecule agonists of the hypoxia (HIF-1) signaling pathway (AID 1224846; active = well fitted activation curve with a large enough effect in the signal ratio in the repeat runs, not every such curve was filed as active; the % refers to the signal ratio). The gist of the method:
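In ME-180 cells bearing an HRE-bla construct, 17 h treatment with DMSO-dissolved compounds at 37C was followed by CCF4-AM loading to quantify reporter induction.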

Assay [4] is described as follows: qHTS assay to identify small molecule agonists of H2AX - cell viability counter screen (AID 1224847; calls by dose curve; also: top concentration of the series differs between compounds; nearly all actives have a fitted effect of over 30% in size). In outline: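 Cytotoxicity counter screen in wild-type CHO-K1 cells: a 3 hr compound treatment at 37C across 15 concentrations, followed by CellTiter-Glo luminescence to gauge viable cells.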
Assay [5] is described as follows: qHTS RealTime-Glo MT Cell Viability Assay in HepG2 cells - 24 hour (AID 1224867). Also: nearly all actives have a fitted effect of over 50% in size. The gist of the method:
(§1)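 Luminescence read-out: viable HepG2 cells reduce a prosubstrate to a NanoLuc substrate, giving a signal proportional to live cell number. Reads taken at 0, 8, 16, 24, 32 and 40 h of compound exposure at 37 C.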

A short description of assay [6]: A CellTox Green Cytotoxicity Assay to monitor cytotoxicity in HEK293 cells - 0 hour (AID 1224869). Also: nearly all actives have a fitted effect of over 50% in size. In outline: (§2)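 Homogeneous no-lysis format: HEK293 cell suspension mixed with CellTox Green reagent, seeded, incubated 5 h at 37 C/5% CO2, then dosed by pintool with compound in DMSO.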
The nature of assay [7]: A CellTox Green Cytotoxicity Assay to monitor cytotoxicity in HEK293 cells - 40 hour (AID 1224871). Also: nearly all actives have a fitted effect of over 45% in size. In outline: as §2
The nature of assay [8]: qHTS RealTime-Glo MT Cell Viability Assay in HEK293 cells - 16 hour (AID 1224872). Also: top concentration of the series differs between compounds; nearly all actives have a fitted effect of over 50% in size. In outline: (§3)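 Nonlytic real-time viability readout: viable cells convert prosubstrate to NanoLuc substrate, giving luminescence proportional to live cell number. HEK293, 600 cells/well, compound added after 5 h, continuous culture at 37 C.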
Assay [9] in a line: qHTS RealTime-Glo MT Cell Viability Assay in HepG2 cells - 8 hour (AID 1224873). Also: nearly all actives have a fitted effect of over 55% in size. In outline:
(§4)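 Real-time viability: cells seeded at 600 per well together with NanoLuc and cell-permeant prosubstrate, compounds added after 5 h incubation. Luminescence tracked at 0, 8, 16, 24, 32 and 40 h of exposure.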

Assay [10] in a line: A CellTox Green Cytotoxicity Assay to monitor cytotoxicity in HEK293 cells - 24 hour (AID 1224875). Also: nearly all actives have a fitted effect of over 45% in size. The gist of the method: as §2
A short description of assay [11]: A CellTox Green Cytotoxicity Assay to monitor cytotoxicity in HepG2 cells - 16 hour (AID 1224876). Also: nearly all actives have a fitted effect of over 45% in size. In outline: (§5)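 Fluorescent DNA-binding dye, 600 HepG2 cells/well, 5 h preincubation then compound in DMSO; same plates read at 0–40 h, 37 C.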
Assay [12] can be described thus: qHTS RealTime-Glo MT Cell Viability Assay in HepG2 cells - 32 hour (AID 1224877). Also: nearly all actives have a fitted effect of over 55% in size. In outline: as §1
Assay [13] can be described thus: A CellTox Green Cytotoxicity Assay to monitor cytotoxicity in HepG2 cells - 24 hour (AID 1224878). Also: nearly all actives have a fitted effect of over 45% in size. The gist of the method:
as §5

Assay [14] is described as follows: A CellTox Green Cytotoxicity Assay to monitor cytotoxicity in HepG2 cells - 40 hour (AID 1224879). Also: nearly all actives have a fitted effect of over 40% in size. In outline: as §5
The nature of assay [15]: qHTS assay to identify small molecule agonists of the hypoxia (HIF-1) signaling pathway - cell viability counter screen (AID 1224844; calls by dose curve; also: nearly all actives have a fitted effect of over 50% in size). In outline: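 Same wells as the HIF-1 reporter screen; ME-180 cells carrying HRE-bla, 17 hr treatment at 37C; CellTiter-Glo luminescence read after 30 min at room temperature.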
Assay [16] can be described thus: qHTS RealTime-Glo MT Cell Viability Assay in HepG2 cells - 40 hour (AID 1224870). Also: nearly all actives have a fitted effect of over 50% in size. Also: potency is read from the fitted curve at half-maximal effect. In outline:
as §4

Assay [17] in a line: qHTS assay to identify small molecule agonists of the estrogen related receptor (ERR) signaling pathway from Tox21 library (AID 1224849; calls by dose curve; also: nearly all actives have a fitted effect of over 15% in size). The settings on record: ERR reporter cell line, ONE-Glo luciferase, 18 h; at 92.4 µM (top of the series) unless noted. The gist of the method: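 Reporter cells (ERR, NTP source) treated with Tox21 10K compounds 18 h, 37 C. Readout: ONE-Glo luminescence, 30 min RT.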

A short description of assay [18]: qHTS RealTime-Glo MT Cell Viability Assay in HEK293 cells - 32 hour (AID 1224868). In outline: as §3
Assay [19] is described as follows: qHTS RealTime-Glo MT Cell Viability Assay in HEK293 cells - 40 hour (AID 1224874). Also: nearly all actives have a fitted effect of over 50% in size. The settings on record: RealTime-Glo luminescence; max response: hits give low values. In outline:
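Measured as luminescence from the same continuously cultured HEK293 wells at successive time points (0, 8, 16, 24, 32, 40 h) after compound addition. Reagent present from seeding; dosing at 5 h; incubation 37 C.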

A short description of assay [20]: qHTS assay to identify small molecule antagonists of the estrogen related receptor (ERR) signaling pathway from Tox21 library (AID 1224848). Also: nearly all actives have a fitted effect of over 50% in size. The gist of the method: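 Luciferase luminescence (ONE-Glo, 30 min room temperature) was the read-out. Cells of the NTP-supplied ERR line, 2,000 per well, were given 6 h at 37 C before compound addition in DMSO and 18 h exposure at 37 C.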

A number with no mark means an inactive call. Results filed as inconclusive are left out. Calls of active or inactive are those of the source. Unless noted, calls follow the shape of the dose curve; as a rule, active = well fitted curve in the direction sought with a large enough effect in the repeat runs; inconclusive = weak or mixed curves; inactive = no such curve, though single readings can be large; an effect the other way counts as inactive or inconclusive.
% is scaled to controls: 0 for no effect and ±100 for the full control effect.

Chain of Thyrotropin receptor (Homo sapiens) (P16473 whole entry, looked up): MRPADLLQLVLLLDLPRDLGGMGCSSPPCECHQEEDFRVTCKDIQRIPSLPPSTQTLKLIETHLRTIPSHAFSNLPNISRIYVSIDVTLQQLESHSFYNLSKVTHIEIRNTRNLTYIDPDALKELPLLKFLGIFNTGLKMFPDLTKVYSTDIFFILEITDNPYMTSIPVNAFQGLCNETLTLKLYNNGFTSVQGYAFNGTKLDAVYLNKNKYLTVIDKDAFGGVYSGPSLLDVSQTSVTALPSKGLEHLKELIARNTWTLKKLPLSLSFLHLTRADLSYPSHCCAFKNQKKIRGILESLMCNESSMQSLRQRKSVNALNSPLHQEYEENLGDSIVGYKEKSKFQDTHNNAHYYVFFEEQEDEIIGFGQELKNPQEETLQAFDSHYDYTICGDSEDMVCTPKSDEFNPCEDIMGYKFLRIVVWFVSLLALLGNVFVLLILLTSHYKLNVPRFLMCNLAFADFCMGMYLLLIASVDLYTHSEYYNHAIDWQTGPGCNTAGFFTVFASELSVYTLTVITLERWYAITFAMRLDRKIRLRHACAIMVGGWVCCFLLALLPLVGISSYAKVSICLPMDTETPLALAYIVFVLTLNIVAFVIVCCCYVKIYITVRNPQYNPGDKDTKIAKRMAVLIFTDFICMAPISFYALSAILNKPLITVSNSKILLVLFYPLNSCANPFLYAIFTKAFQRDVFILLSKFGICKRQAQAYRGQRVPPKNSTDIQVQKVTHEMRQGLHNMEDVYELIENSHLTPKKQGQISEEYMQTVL

On to `CCCCN(N=O)C(=N)N[N+](=O)[O-]`, for which the Potency result in assay [1], in assay [4], in [5], in assay [6], in assay [7] and in assay [8] was “inactive” each time. The Potency result in [9], in assay [10], in assay [11], in assay [12], in [13] and in [14] was “inactive” in each case. Besides, the Potency in assay [2] is 103 µM (active). Moreover, the result in assay [3] was inactive.
For the compound `O=C1C(=O)c2cccc3cccc1c23`, the Potency result in assay [1], in assay [15], in assay [4], in [5], in [6] and in [7] was “inactive” each time. For the same compound, the Potency entry in [10], in [11], in assay [13] and in [14] was “inactive” throughout. For the same compound, the outcome in assay [3] was inactive. For the same compound, the Potency in assay [16] is 17.4 µM (active).
In the case of `COC(C)(C)CCC[C@H](C)C/C=C/C(C)=C/C(=O)OC(C)C`, the Potency entry in [1], in assay [15], in assay [4], in [5], in assay [18] and in assay [6] was “inactive” each time. Moreover, the Potency result in assay [8], in assay [9], in assay [10], in assay [11], in [12] and in assay [13] was “inactive” each time. Moreover, in [14], the Potency entry is “inactive”. The compound was classed as inactive in [3]. The activity change, positive = activation in assay [17] was -23.3%. Further, the max response in assay [19] is -3.6%.
For the compound `O=C1c2ccccc2C(=O)C1C(=O)C(c1ccccc1)c1ccccc1`, the Potency entry in assay [1], in [4], in assay [5], in assay [18], in assay [6] and in assay [16] was “inactive” throughout. Moreover, the Potency result in assay [7], in [8], in [9], in [10], in assay [12] and in assay [13] was “inactive” in each case. In assay [14], the Potency result is “inactive”. In [17], the activity change, positive = activation was -7.49% [at 42.5 µM]. The max response in [19] is 3.22%.
For `C=CC(=O)OCC(C)O` (stereo unspecified), the Potency result in [1], in assay [2], in assay [4], in assay [20], in assay [5] and in assay [6] was “inactive” each time. Moreover, the Potency result in assay [7], in [8], in assay [10], in assay [11], in [12] and in assay [13] was “inactive” throughout. Further, the Potency result in assay [14] was “inactive”. For the same compound, in assay [19], the max response was 21.2%.
For the compound `NS(=O)(=O)C(F)(F)C(F)(F)C(F)(F)C(F)(F)C(F)(F)C(F)(F)C(F)(F)C(F)(F)F`, the Potency result in [1], in assay [2], in [4], in [20], in assay [5] and in assay [18] was “inactive” in each case. Also, the Potency result in assay [6], in assay [16], in assay [7], in [8], in [9] and in assay [10] was “inactive” in each case. The Potency entry in [11] and in assay [12] was “inactive” in each case. Moreover, the outcome in assay [3] was inactive. Further, the activity change, positive = activation in assay [17] was -39.9%. In addition, the max response in [19] was -4.36%.
Turning to `CCOC(=O)COc1cc(-c2nn(C)c(OC(F)F)c2Cl)c(F)cc1Cl`, the Potency entry in [15], in assay [2], in [4], in assay [20], in assay [5] and in assay [18] was “inactive” each time. Further, the Potency entry in [6], in [16], in assay [7], in assay [8], in assay [9] and in assay [10] was “inactive” each time. The Potency entry in assay [12], in assay [13] and in assay [14] was “inactive” each time. Further, the compound was classed as inactive in [3]. Moreover, the activity change, positive = activation in assay [17] was 3.17%. Further, in assay [19], the max response is -5.9%.
For the compound `O=[N+]([O-])C(Br)(CO)CO`, in [1], the Potency was 30.6 µM (active). Besides, the Potency entry in assay [2], in [20], in [6] and in assay [10] was “inactive” each time.
